Experimental data: PubChem BioAssay (NCI)
Compounds without any hit were thinned out: in the full panel of roughly 83,000, 20% have a hit.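 Percent growth is the endpoint: 0 to 100 indicates growth inhibition (40 means 60% inhibition), 0 means no net growth, and negative values indicate cell death.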 Calls of active or inactive are those of the source. Rule for the calls: active = growth percent below 10; inactive = the rest.

Test system: SK-MEL-28 melanoma
Assay: NCI-60 one-dose screen, 48 h (100 = growth as untreated, 0 = no growth, -100 = all killed)
Settings: 10 µM unless noted

Row | SMILES | growth
1 | CN1CCN(c2ccc(-c3ccc4ncc(C#N)c(Nc5ccc(F)c(Cl)c5)c4c3)cc2)CC1 | -43.1% (active)
2 | CNc1ccc(Nc2cccc(C)c2)c2c1C(=O)c1ccccc1C2=O | 114% (inactive)
3 | O=C(Nc1ccc(Cl)cc1F)c1ccccc1O | 29.9% (inactive)
4 | O=C1CCC(C(=O)NCCNCCNC(=O)C2CCC(=O)N2)N1 (stereo not drawn) | 112% (inactive)
5 | CC/C=C\C[C@@H](O)C/C=C1/C(=O)C=C[C@H]1C/C=C\CCCC(=O)OC | -32.8% (active)
6 | Cc1ccc(C(=O)NN2C(=O)CSC2c2cccc([N+](=O)[O-])c2)cn1 (stereo not drawn) | 124% (inactive)
7 | CNCCCNc1nc2ccccc2c2c(=O)c3cc(OC)ccc3sc12 | 103% (inactive)
8 | COc1ccc(-c2[nH]c3ccc(OC)cc3c2/C=C(\C#N)S(=O)(=O)c2ccccc2)cc1 | 43.2% (inactive)
9 | N[C@@H](Cc1ccccc1)[C@@H](O)C(=O)NCc1ccc(F)cc1 | 108% (inactive)
10 | COc1cc(CCC[P+](c2ccccc2)(c2ccccc2)c2ccccc2)c(OC)c(OC)c1OC | 74.4% (inactive)
11 | O=C(Nc1ccc(OS(=O)(=O)c2ccc(F)cc2)cc1)c1ccc(Cl)cc1 | 107% (inactive)
12 | CC(=O)OC[C@H]1OC(Sc2sc(C(=O)c3ccc(Br)cc3)c(N)c2-c2nc3ccccc3s2)[C@H](OC(C)=O)[C@@H](OC(C)=O)[C@H]1OC(C)=O (stereo partly drawn) | 104% (inactive)
13 | CCOc1c(B(O)O)cccc1-c1nc2ccc3[nH]ncc3c2c2c1CCCC2 | 96.5% (inactive)
14 | Cc1ccc(-c2nc3c(c(-c4ccccc4)nn3-c3ccccc3)c(-c3ccc(O)cc3)c2C#N)cc1 | 67.1% (inactive)
15 | C/C(=C\C(=O)c1ccc(Cl)cc1)c1ccc(Cl)cc1 | 111% (inactive)
16 | CCC12CCC[N+]3([O-])CCC4(C(=Nc5ccccc54)C(O)(C(=O)OC)C1)C23 (stereo not drawn) | 94.5% (inactive)
17 | CCN1C(=O)N(CC)C2Nn3c(s/c(=C4\C(=O)N(CCC(C)C)c5ccccc54)c3=O)=NC21 (stereo not drawn) | 78.6% (inactive)
18 | S=c1nc(-c2ccccc2)oc(=NC2CCCCC2)n1C1CCCCC1 | 107% (inactive)
19 | NC[C@@H]1O[C@H](O[C@@H]2[C@@H](CO)OC(O[C@@H]3[C@@H](O)[C@H](N)C[C@H](N)[C@H]3OC3O[C@H](CN)[C@@H](O)[C@H](O)[C@H]3N)[C@@H]2O)[C@H](N)[C@@H](O)[C@@H]1O (stereo partly drawn) | 111% (inactive)

Row | SMILES | growth
20 | Cc1cc(=O)oc2cc(OC(=O)N3CCN(C)CC3)ccc12 | 101% (inactive)
21 | C=CCc1cc(C)ccc1NC(C(=O)NCC(=O)OC)c1ccccc1 (stereo not drawn) | 101% (inactive)
22 | COc1ccc(OC)c(/C=C/C(=O)N/N=C/c2ccccc2)c1 | 65.5% (inactive)
23 | COc1ccc(/C=N/Nc2cc(=O)[nH]c3ccc(Cl)cc23)cc1 | 87.2% (inactive)
24 | CCOC(=O)c1[nH]c(C)c(C(=O)OCc2ccccc2C#N)c1C | 87.1% (inactive)
25 | COc1cc(Nc2nc(NCCN)nc3cc[nH]c(=O)c23)cc(OC)c1 | 102% (inactive)
26 | COc1cc(/C=C/c2c(C(C)=O)c(C)nc3ccccc23)cc(OC)c1OC | 53.9% (inactive)
27 | Cc1nc2ccccc2c(/C=C/c2ccc(Cl)cc2)c1C(=O)/C=C/c1ccc(C(F)(F)F)cc1 | -69.7% (active)
28 | O=C(N/N=C/[C@H](O)[C@H](O)[C@H](O)CO)c1ccc(NC(=O)c2cccnc2)cc1 | 112% (inactive)
29 | COc1cccc(-c2nc(-c3ccc(NC(=O)c4ccccc4)cc3)[nH]c2-c2ccnc(Br)c2)c1 | 37% (inactive)
30 | CCCCn1c(=O)c(-c2cc(-c3ccc(Cl)cc3)nc(-c3ccc(Cl)cc3)c2)cc2cc(Cl)ccc21 | 104% (inactive)
31 | O=S(=O)(NCCCNc1cc(-c2c(-c3cccc(O)c3)nc3sccn23)ccn1)c1cccc2ccccc12 | 67.3% (inactive)
32 | COc1cccc2c(=O)c3c(sc12)c(N1CCNCC1)nc1ccccc13 | 107% (inactive)
33 | COc1cc(-c2nc3sccn3c2-c2ccnc(NCCCNS(=O)(=O)c3ccc(F)cc3)n2)ccc1F | 73.9% (inactive)
34 | CCCCC[C@H](O)C/C=C1/C(=O)C=C[C@@H]1C/C=C\CCCC(=O)O | 66.4% (inactive)
35 | CCCCCCN1C(=O)/C(=c2\sc3n(c2=O)C2C(NN=3)N(CC)C(=O)N2CC)c2ccccc21 (stereo not drawn) | 35.1% (inactive)
36 | COc1cccc2c(=O)c3c(sc12)c(NCCCN)nc1ccccc13 | 91.4% (inactive)
37 | COc1ccc2c(c1)c(-c1nn3cc(-c4cccs4)nc3s1)cn2C | 97.8% (inactive)
38 | CCOC(=O)Nc1ccc(-c2nc(-c3cccc(OC)c3)c(-c3ccnc(Br)c3)[nH]2)cc1 | 42% (inactive)
